# Measurements: PubChem BioAssay AID651687 (Broad Institute, 2012)
# Values joined by “and” are separate entries in the source; they are usually repeats but may differ in a detail not shown here. Identical values can stand only once. Hit rate of the full screen: of about 350,000 compounds, about 600 (0.17%) were called active.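 Rule for the calls: active = every replicate shows inhibition of at least 40%; inconclusive = mean inhibition at least 40% but some replicate below; inactive = the rest.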 Only a selection was taken, and actives are over-represented in it overall.
# Assay: inhibitors of PGC1a acetylation signal, primary screen, cell-based, U2OS, AlphaScreen, inhibitor mode (AID 651687);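 note: 0% = neutral control wells and 100% = positive control wells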
# Settings: AlphaScreen anti-acetyl-lysine, at 15.6 µM, hits give high values, with virally co-expressed GCN5 acetyltransferase
row,SMILES,inhibition
1,C[C@@H]1CN([C@H](C)CO)C(=O)c2cc(NC(=O)C3CCCCC3)ccc2O[C@@H](C)CCCCO[C@H]1CN(C)S(C)(=O)=O,6.77% (inactive)
2,Cc1nc2ccccc2n1CC(=O)N/N=C/c1cccs1,0.244% (inactive)
3,Cc1[nH]c(=O)c(C(=O)/C=C/c2ccccc2)c2c1CCCC2,53.2% (active)
4,CN1CCN(C(=O)C[C@H]2CC[C@H]3[C@@H](COC[C@H](O)CN3CC3CCOCC3)O2)CC1,0.0455% (inactive)
5,CC(C)NC(=O)Nc1ccc2c(c1)C(=O)N([C@H](C)CO)C[C@H](C)[C@@H](CN(C)Cc1ccc3c(c1)OCO3)OCCCC[C@H](C)O2,4.63% (inactive)
6,C[C@@H]1CN([C@@H](C)CO)C(=O)c2cc(/C=C/c3ccccc3)cnc2O[C@H]1CN(C)C(=O)Nc1ccc(C(F)(F)F)cc1,-1.88% (inactive)
7,COCCCNC(=O)[C@@]1(Cc2ccccc2)COC(c2ccc(OCCCO)cc2)=N1,4.46% (inactive)
8,O=C(Cc1ccccc1)N1CC[C@H]2[C@H](CO)Nc3ccc(-c4ccccc4F)cc3[C@H]21,-17.2% (inactive)
9,CCC(=O)N(C)C[C@H]1Oc2cc(-c3ccc(C)cc3)ccc2S(=O)(=O)N([C@@H](C)CO)C[C@H]1C,-11.2% (inactive)
10,CNC[C@H]1Oc2cc(C#CC3CCCC3)ccc2S(=O)(=O)N([C@H](C)CO)C[C@@H]1C,-10.8% (inactive)
11,CCOc1ccccc1CN1CCN(C2CCC2)CC1CCO (stereo not drawn),74.8% (active)
12,C[C@@H]1CCCCO[C@@H](CN(C)C(=O)C2CCCCC2)[C@H](C)CN([C@H](C)CO)C(=O)c2cc(NC(=O)c3ccccc3)ccc2O1,-4.75% (inactive)
13,COc1ccc2c3c(n(C)c2c1)[C@@H](CO)N(C(=O)CN1CCOCC1)CC31CCN(C(=O)C2CC2)CC1,5.01% (inactive)
14,CN1C(=O)c2cc(NC(=O)C3CCOCC3)ccc2OC[C@@H]2O[C@@H](CC(=O)NCC3CC3)CC[C@@H]21,4.15% (inactive)
15,O=C(Nc1ccc2ccccc2c1[N+](=O)[O-])c1ccccc1,14% (inactive)
16,COc1ccc(NS(=O)(=O)c2ccc(F)cc2F)cn1,0.335% (inactive)
17,S=C1NC(c2ccccc2)=NCN1c1ccc(Br)cc1,80.9% (active)
18,CN1/C(=C\C(=O)c2oc3ccccc3c2N)C(C)(C)c2ccccc21,86.9% (active)
19,CC(C)CC#Cc1ccc2c(c1)O[C@H](CN(C)C(=O)C1CC1)[C@@H](C)CN([C@@H](C)CO)S2(=O)=O,3.73% (inactive)
20,CO[C@@H]1CN(C)C(=O)c2ccc(NC(=O)c3ccccc3F)cc2OC[C@@H](C)N(CC2CCOCC2)C[C@H]1C,-3.01% (inactive)
21,O=C(C[C@@H]1C[C@@H]2c3cc(NC(=O)c4ccc5c(c4)OCO5)ccc3O[C@@H]2[C@H](CO)O1)NCCc1ccccc1,-4.93% (inactive)
22,C[C@H]1CN([C@@H](C)CO)C(=O)c2cc(C#CC3CCCCC3)cnc2O[C@@H]1CN(C)C(=O)Cc1ccccn1,-16.1% (inactive)
23,CO[C@@H]1CN(C)C(=O)c2ccc(NC(=O)c3ccccn3)cc2OC[C@@H](C)N(C(=O)C2CCCCC2)C[C@H]1C,-2.25% (inactive)

row,SMILES,inhibition
1,CN1c2ccc(C#Cc3ccccc3F)cc2[C@@H]2[C@@H](CCN2C(=O)Cc2cccnc2)[C@H]1CO,-8.75% (inactive)
2,Cc1noc(C)c1NC(=O)Nc1ccc2c(c1)C(=O)N([C@H](C)CO)C[C@@H](C)[C@@H](CN(C)S(=O)(=O)c1ccc(Cl)cc1)OCCCC[C@H](C)O2,0.953% (inactive)
3,C[C@@H]1CN([C@@H](C)CO)C(=O)c2cc(NC(=O)Nc3ccc4c(c3)OCO4)ccc2O[C@@H](C)CCCCO[C@H]1CN(C)C(=O)Nc1ccc(C(F)(F)F)cc1,-7.26% (inactive)
4,C/C=C/c1ccccc1[C@@H]1[C@@H](C#N)N(C(=O)Cc2ccccn2)[C@H]1CO,-0.046% (inactive)
5,CC1(C(=O)O)CCCN(C(=O)/C=C/c2ccccc2)C1 (stereo not drawn),7.82% (inactive)
6,Cc1cccc(-c2ccc(C3[C@@H]4CN(C(=O)Nc5ccc(C(F)(F)F)cc5)C[C@H]3N4)cc2)c1 (stereo partly drawn),92.4% (active) and 92.8% (active)
7,C/C=C/c1ccc([C@H]2[C@H]3CN(S(=O)(=O)c4ccccc4)CCCCN3[C@H]2CO)cc1,-5.04% (inactive)
8,C[C@H](CO)N1C[C@H](C)[C@H](CN(C)Cc2ccc(C(=O)O)cc2)Oc2ccc(NC(=O)NC3CCCCC3)cc2C1=O,6.53% (inactive)
9,O=C(C[C@H]1C=C[C@H](NC(=O)c2cnccn2)[C@@H](CO)O1)NCc1ccccc1F,-5.81% (inactive)
10,C[C@@H]1CN([C@H](C)CO)S(=O)(=O)c2ccc(-c3ccc(C(=O)N(C)C)cc3)cc2O[C@@H]1CN(C)C(=O)Nc1ccccc1F,-11.4% (inactive)
11,O=C(Nn1cnnc1)c1ccc([N+](=O)[O-])cc1,-2.58% (inactive)
12,C[C@@H]1CN([C@H](C)CO)S(=O)(=O)c2ccc(C#CC3CCCC3)cc2O[C@@H]1CN(C)Cc1cccnc1,-39.6% (inactive)
13,O=C(C1CCCCC1)N1C[C@@H]2N[C@H](C1)C2c1ccc(-c2cccc(F)c2)cc1 (stereo partly drawn),-62.3% (inactive) and -12.6% (inactive)
14,COc1ccccc1S(=O)(=O)N[C@@H]1C=C[C@H](CC(=O)N2CCN(C)CC2)O[C@@H]1CO,6.82% (inactive)
15,Cn1cnc(S(=O)(=O)N2CC[C@@H]3[C@H]2c2cc(C#Cc4cccc(F)c4)ccc2N[C@@H]3CO)c1,-5.83% (inactive)
16,CO[C@@H]1CN(C)C(=O)c2ccc(NS(=O)(=O)c3c(C)noc3C)cc2OC[C@H](C)NC[C@@H]1C,14.4% (inactive)
17,CC[C@H]1CN2CCc3cc(OC)c(OC)cc3[C@@H]2C[C@@H]1C[C@H]1NCCc2cc(OC)c(OC)cc21,83.7% (active)
18,Cc1oc2c(c1C(=O)N1CCOCC1)C(=O)c1ccccc1C2=O,42.9% (active)
19,CO[C@@H]1CN(C)C(=O)c2ccc(NS(C)(=O)=O)cc2OC[C@H](C)N(C(=O)C2CC2)C[C@H]1C,-8.93% (inactive)
20,C[C@@H]1CN([C@H](C)CO)C(=O)c2cc(C#Cc3cccc(F)c3)cnc2O[C@H]1CN(C)Cc1ccccn1,-11.1% (inactive)
21,COc1ccc(NC(=O)Nc2cccc3c2O[C@@H](CN(C)S(=O)(=O)c2ccc(C)cc2)[C@H](C)CN([C@@H](C)CO)C3=O)cc1,3.27% (inactive)
22,CCN1[C@@H]2Cn3c(ccc(-c4cccnc4)c3=O)[C@H]1[C@@H](C(=O)NC1CCCCC1)[C@@H]2CO,1.27% (inactive)
23,C[C@@H]1CN([C@H](C)CO)C(=O)c2cc(NC(=O)c3ccccc3)ccc2O[C@@H](C)CCCCO[C@H]1CN(C)S(=O)(=O)c1ccccc1,0.633% (inactive)

row,SMILES,inhibition
1,COc1ccccc1C#Cc1cnc2c(c1)C(=O)N([C@@H](C)CO)C[C@@H](C)[C@H](CN(C)C(=O)CN(C)C)O2,-1.48% (inactive)
2,CCCN(C)C[C@H]1Oc2ncc(-c3ccccc3OC)cc2C(=O)N([C@H](C)CO)C[C@H]1C,7.87% (inactive)
3,C[C@@H]1CN([C@H](C)CO)C(=O)c2cccc(NS(=O)(=O)c3cn(C)cn3)c2O[C@@H]1CN(C)Cc1ccc(C(F)(F)F)cc1,-1.87% (inactive)
4,CO[C@H]1CN(C)C(=O)c2ccc(NC(=O)C3CC3)cc2OC[C@H](C)N(Cc2ccncc2)C[C@@H]1C,-7.97% (inactive)
5,O=C(c1snnc1-c1ccccc1)N1CCOCC1,17.2% (inactive)
6,O=C(C[C@H]1C=C[C@@H](NC(=O)c2cnccn2)[C@H](CO)O1)NCc1ccccc1F,-3.99% (inactive)
7,O=C(O)C[C@H]1C[C@@H]2c3cc(NC(=O)Nc4ccc(C(F)(F)F)cc4)ccc3O[C@@H]2[C@@H](CO)O1,-2.34% (inactive)
8,COc1ccccc1N1CCC(N2CCN(CC(C)(C)C)C(CCO)C2)CC1 (stereo not drawn),10.6% (inactive)
9,O=C(c1ccncc1)N1CC2(C1)[C@@H](c1ccccc1)[C@H](CO)N2C(=O)c1ccncc1,6.1% (inactive)
10,C[C@H]1CN([C@@H](C)CO)S(=O)(=O)c2ccc(C#CC3(O)CCCC3)cc2O[C@@H]1CN(C)C(=O)Nc1cccc(F)c1,-10% (inactive)
11,COc1cc(NC(=O)c2[nH]cnc2C(N)=O)cc(C(=O)Nc2cccc(C(F)(F)F)c2)c1,62.8% (active)
12,Cc1cc2c(c(=O)n1C)C(C(C)C)C(C#N)=C(N)O2 (stereo not drawn),8.23% (inactive)
13,CC(C)NC(=O)N(C)C[C@H]1OCCCC[C@H](C)Oc2ccc(NS(=O)(=O)c3cccs3)cc2C(=O)N([C@H](C)CO)C[C@@H]1C,-3.81% (inactive)
14,CO[C@@H]1CN(C)C(=O)c2ccc(NS(=O)(=O)c3cn(C)cn3)cc2OC[C@H](C)N(CCC(F)(F)F)C[C@@H]1C,-2.06% (inactive)
15,CCCNC(=O)C[C@H]1CC[C@@H]2[C@H](COC[C@H](O)CN2CC2CCCCC2)O1,-2.1% (inactive)
16,Cc1noc(C)c1NC(=O)Nc1ccc2c(c1)C(=O)N([C@@H](C)CO)C[C@H](C)[C@@H](CN(C)C(=O)Nc1ccccc1)O2,-6.84% (inactive)
17,CO[C@H]1CN(C)C(=O)c2cc(NC(=O)C3CC3)ccc2OC[C@H](C)N(C(=O)CN(C)C)C[C@H]1C,-4.9% (inactive)
18,C[C@H]1CN([C@@H](C)CO)C(=O)c2cc(NC(=O)Nc3ccccc3)ccc2O[C@H]1CN(C)S(C)(=O)=O,-6.24% (inactive)
19,Cn1c2c(c(=O)n(C)c1=O)C(c1cccc(F)c1)C(C#N)=C(N)O2 (stereo not drawn),80.9% (active)
20,CO[C@@H]1CN(C)C(=O)c2ccc(NC(=O)NC(C)C)cc2OC[C@H](C)N(Cc2ccc(-c3ccccn3)cc2)C[C@H]1C,-3.93% (inactive)
21,O=C(CC1CC1)N1CC[C@@H]2[C@@H](CO)Nc3ccc(-c4ccccc4)cc3[C@@H]21,-14.4% (inactive)
22,COc1cccc(-c2cn(CC[C@@H]3CC[C@@H](NC(C)=O)[C@@H](CO)O3)nn2)c1,22.5% (inactive)
